# MITF primary: blocks human microphthalmia-associated transcription factor | O75030 | AlphaScreen MITF homodimerization, bead proximity signal | inhibition, % at 2.6 µM | 650,000 compounds, 0.91% hits | AID 1259374; in the data active = inhibition above about 50%
# Target sequence (O75030 whole entry, looked up): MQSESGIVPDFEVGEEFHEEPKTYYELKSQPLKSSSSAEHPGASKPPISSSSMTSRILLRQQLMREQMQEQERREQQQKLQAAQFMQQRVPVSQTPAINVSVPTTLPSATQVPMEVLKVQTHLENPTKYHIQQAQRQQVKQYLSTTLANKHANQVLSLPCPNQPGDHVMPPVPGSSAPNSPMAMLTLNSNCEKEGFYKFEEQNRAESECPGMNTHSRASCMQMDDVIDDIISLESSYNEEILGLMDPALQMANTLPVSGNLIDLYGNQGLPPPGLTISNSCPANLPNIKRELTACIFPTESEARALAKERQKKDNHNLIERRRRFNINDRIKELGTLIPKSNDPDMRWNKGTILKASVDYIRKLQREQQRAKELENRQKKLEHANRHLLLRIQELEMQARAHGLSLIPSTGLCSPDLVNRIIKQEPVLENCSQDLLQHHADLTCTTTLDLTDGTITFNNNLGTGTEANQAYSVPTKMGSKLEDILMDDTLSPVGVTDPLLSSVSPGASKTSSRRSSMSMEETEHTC
# FBW7 activator: activators of human E3 ligase FBW7; normalized activity (activation), % at 26.1 µM; AlphaScreen FBW7–phospho-cyclin E peptide binding, activator screen; Q969H0; 650,000 compounds, 0.13% hits; in the data active = normalized activity above about 1.9%;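 note: purified mutant Fbw7 with reduced substrate affinity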
# GPR151 ag: activates the human receptor GPR151; PathHunter beta-arrestin GPR151 cells, luminescence; activation, % at 11.2 µM; 650,000 compounds, 1% hits; AID 1508602; in the data active = activation above about 4.9%
# TEAD-YAP inh: TEAD-YAP interaction inhibition; HEK-TIYL cells, TEAD-Gal4/YAP UAS-luciferase luminescence; inhibition, % at 9.12 µM; 640,000 compounds, 1.4% hits; in the data active = inhibition above about 32%
# Hits are given with their value; - = inactive. Rows were chosen to be rich in hits. Some 3.5% of all compounds tested hit in one or more screens of this group.
SMILES,MITF primary,FBW7 activator,GPR151 ag,TEAD-YAP inh
O=C(NN=C1CCCC1)c1n[nH]c2c1CCC2,-,-,-,64
Nc1c(-c2ccccc2)cnc2c(-c3ccccc3)cnn12,-,-,-,41
CCC(=O)N(/C=C1\Sc2ccccc2C1=O)c1ccccc1,-,-,-,-
CCOC(=O)C(C)Oc1ccc2c(=O)c(-c3ccc(OC(C)C)cc3)coc2c1 (stereo not given),-,-,-,-
Cc1sc2nc(C3CCCN(C(=O)Cc4ccccc4F)C3)[nH]c(=O)c2c1C (stereo not given),-,-,-,-
O=C(O)CCC(=O)N1N=C(c2ccccc2)CC1c1ccccc1 (stereo not given),-,1.9,-,-
COC(=O)COc1cccc(-c2nc(Nc3ccc4[nH]ncc4c3)c3ccccc3n2)c1,-,-,-,-
CCN1CCN(C(c2ccc3ncccc3c2)c2nnnn2C(C)(C)C)CC1 (stereo not given),-,-,-,-
CCOC(=O)c1cc2sc(Br)cc2n1CC(=O)N(C)C,-,-,-,34
Cc1ccc2oc(=O)c3cnn(CC(=O)Nc4cccc([N+](=O)[O-])c4C)c3c2c1,-,-,-,-
COc1cc(OC)c(OC)cc1CN1CCN(c2ccc(F)cc2)CC1,-,-,-,-
O=C(CSc1nc2ccsc2c(=O)n1-c1ccc(F)cc1)Nc1ccccc1Cl,-,-,-,33
CCOC(=O)c1cccc(C(=O)NC2=NN(c3ccccc3)C(=O)C2)n1,-,51,-,-
CC(=O)c1ccc(NC(=O)COC(=O)c2c3ccccc3cc3ccccc23)cc1,-,-,-,-
CCN(CC)CCN(C)Cc1ccc(SC)cc1,-,-,-,-
COc1cccc(NS(=O)(=O)c2cc(C(=O)N3CCN(C)CC3)ccc2NCCc2ccc(OC)c(OC)c2)c1,-,-,-,-
Cc1cc(=O)oc2c1ccc1oc(C(=O)c3ccccc3)c(C)c12,-,-,-,48.6
CCN1/C(=C/c2ccc3cc(C)ccc3[n+]2CC)C=Cc2ccccc21,-,-,-,92.2
O=c1cc(O)cc(/C=C/c2ccc(O)c(O)c2)o1,86,-,-,-
COc1cc(S(=O)(=O)N2CCCCC2C)ccc1Br (stereo not given),-,-,-,-
Cc1c(-c2cnn(C)c2)ccc2cnc(Nc3ccc(-n4cnc(N5CCOCC5)n4)cc3)nc12,-,-,-,-
O=C1CC(C(=O)N2CCC(Oc3ccc(C(=O)NCCc4ccccc4)cc3)CC2)CN1 (stereo not given),-,-,-,80
Cc1ccnc(NC(c2ccccc2C)c2ccc3cccnc3c2O)c1 (stereo not given),-,-,-,90
O=C(CSc1nnc(-c2ccccc2)o1)c1ccc2c(c1)OCCO2,-,-,-,-
O=C(COc1ccc(Cl)cc1)NCCCCNC(=O)COc1ccc(Cl)cc1,-,-,-,-
SMILES,MITF primary,FBW7 activator,GPR151 ag,TEAD-YAP inh
Oc1ccc(C2=Nn3c(nnc3-c3ccccc3Cl)SC2)cc1O,-,-,-,63.5
CN(C)S(=O)(=O)Nc1ccc(N2CCC(NC(c3ccco3)C(F)(F)F)CC2)cc1 (stereo not given),-,-,-,-
CS(=O)(=O)c1ccc2nc(NC(=O)c3cc(Cl)ccc3[N+](=O)[O-])sc2c1,-,-,-,40
CCOC(=O)C1CCN(C(=O)Nc2ccc(NC(=O)C3CCN(C(=O)OCC)CC3)cc2)CC1,-,6.1,-,-
CC1=C/C(=C\c2c(O)n(Cc3ccco3)c(=S)[nH]c2=O)C(C)=N1,83.5,-,-,-
NCCOc1cc(-c2cn[nH]c2)ccc1NC(=O)C1COc2ccccc2C1 (stereo not given),-,-,-,41
COc1cc2nc(-c3ccc(C(=O)NC4CC4)cc3)nc(Nc3ccc(Oc4ccccc4)cc3)c2cc1OC,-,3.7,-,35
COc1ccc(C2Oc3ccccc3C3=C2C(c2cccs2)n2ncnc2N3)cc1OC (stereo not given),-,-,-,52.0
COc1ccc(OCc2n(CC(=O)OC3CC(C)CCC3C(C)C)c3ccccc3[n+]2C)cc1 (stereo not given),-,-,-,41.1
C=CCn1c(SCC)nnc1-c1ccc([N+](=O)[O-])cc1,-,-,-,-
CC(=O)c1cccc(Nc2nc(-c3ccc(C)cc3)nc3ccccc23)c1,-,-,-,-
O=C(OCC(=O)N1CCN(Cc2ccccc2)CC1)c1cc(O)c(O)c(O)c1,84,-,-,-
Cc1cc(C(=O)COc2ccc(-c3nnco3)cc2)c(C)n1Cc1ccc2c(c1)OCO2,-,-,-,-
COc1ccc(N/C=C(\C#N)c2nc(-c3ccc4c(c3)OCO4)cs2)cc1,-,-,-,-
CC1(C)CC(=O)N(CC(=O)O)c2ccccc2S1(=O)=O,-,-,-,-
CCCCCN1C=CC(=C2C(=O)c3ccccc3C2=O)C=C1,-,-,-,95.2
CCOC(=O)C1=CN(Cc2ccc(OC)cc2)C=C(C(=O)OCC)C1c1ccccc1OC,-,-,-,-
O=C(Nc1ccc(NC(=O)C2CC2)cn1)c1ccco1,-,-,-,48.2
Cc1cc2c(cc1C)C(c1ccccc1C)CC(=O)N2 (stereo not given),-,-,-,-

# Screening data: PubChem BioAssay, The Scripps Research Institute Molecular Screening Center
